# Bioassay records as filed in PubChem.
# An excerpt weighted towards active compounds, which were near 11% of everything screened.
# Ins promoter up – insulin promoter activators in MIN6 cells, imaging, high-content screening, mouse beta cells. 190,000 compounds, 0.3% hits. MIN6 insulin promoter-GFP reporter; active compounds read high. z-score at 5 µM;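 active = z-score above 3 at 5 µM with at least 500 cells counted in the well; inconclusive = wells under 500 cells, flagged as cytotoxic or low count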
# Insulin prom inh – inhibitors of insulin promoter-driven GFP, primary screen, imaging, TRM-6 cells (human fetal islet line), eGFP reporter, cell count | reporter expression induced with tamoxifen | 130,000 compounds, 0.9% hits | inhibition, % at 2 µM;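 active = inhibition above the mean plus 3 SD, with well images judged a real hit on visual review, cut at about 60% in these data, passing the limit was not always enough; inconclusive = inhibition over the cutoff but images rejected on review; inactive = inhibition not above the cutoff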
# WT yeast gro inh – growth inhibition of WT strain, primary screen, mitochondrial fusion inhibitor project, WT and mutant strains, chemical genetic | mitochondrial fusion phenotypic screen | inhibition, % at 10 µM | 190,000 compounds, 2.1% hits | AID 1362, 2008; in the data active = inhibition above about 58%; tested in S. cerevisiae
# Autophagy mod – autophagy modulators in MEF cells, primary screen, imaging, high-content, MEF GFP-LC3; MEF GFP-LC3 puncta imaging; test concentration mostly 10 µM; calls only at 10 µM (by protocol); 190,000 compounds, 0.98% hits; AID 463193, 2010;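 active = percentage of spot-positive cells more than 3 SD above its plate mean, without a fluorescence outlier flag or 80% toxicity; inconclusive = no clear call, values can overlap the other calls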;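 also: spot-positive cell cutoff set from DMSO-treated cells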
# Lmaj promast – Leishmania major promastigote growth inhibition, primary screen. Leishmania major promastigotes, resazurin fluorescence viability. inhibition, % at 10 µM. 200,000 compounds, 9% hits. AID 1063, 2008; in the data active = inhibition above about 50%;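 also: promastigotes grown with compound for 44 hours at 28 °C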
# Starred values were filed as active, the others as inactive; i = inactive; ? = inconclusive; nt = not tested or not shown; + = active, no number; ! = a repeat was not active.
SMILES,Ins promoter up,Insulin prom inh,WT yeast gro inh,Autophagy mod,Lmaj promast
CCOc1ccc(S(=O)(=O)N2CCCCC2)c(C)c1C,nt,nt,31,i,82*
CCOC(=O)CSc1nnc(NC(=O)c2cc([N+](=O)[O-])cc([N+](=O)[O-])c2)s1,0.02,-7,6,i,82*
O=C(NCCc1c[nH]c2ccccc12)C1CCN(c2nnc(N3CCCC3=O)s2)CC1,-0.3,9,17,i,84*
CC(C)CNC(=O)COC(=O)CCC(=O)c1ccc(Cl)cc1,0.2,43,8,i,-8
CCC(C(=O)OCC(=O)Nc1ccc(Cl)c(S(=O)(=O)N(C)C)c1)c1ccccc1 (centres undefined),0.22,-11,18,i,62*
CC(=O)N1CC=C2C(C#N)=C(N)C(C#N)(C#N)[C@H](c3ccoc3)[C@H]2C1,0.97,-338,10,i,2
CCOC(=O)c1ccc(NC(=S)Nc2ccc3[nH]c(=O)[nH]c3c2)cc1,-0.06,nt,nt,nt,nt
C=CCn1c(Oc2cc(C)ccc2C)nc2c1c(=O)n(C)c(=O)n2C,-0.49,19,-1,+,-8
COc1ccc(CCNCc2ccc(OCc3ccc(Cl)nc3)c(OC)c2)cc1OC,-0.4,15,3,i,90*
CCn1ccnc1CN(C)Cc1cn(-c2cccc(C)c2)nc1-c1cccc(F)c1,-1.1,nt,65,i,99*
Oc1cccc(C(O)CNCc2ccc(OCc3ccc(Cl)cc3Cl)cc2)c1 (centres undefined),0.36,0,88*,i,97*
COc1ccc(S(=O)(=O)N2CCCCCC2)cc1N(C)S(=O)(=O)c1ccc(C)cc1,-0.28,nt,4,i,51*
O=C(NCc1cccs1)C1CC(=O)N(c2ccc(Cl)cc2)C1 (centres undefined),0.29,nt,-7,i,-7
COc1ccccc1C(=O)/C=C/c1ccc(N2CCCCC2)c([N+](=O)[O-])c1,0.29,59,-1,i,98*
COCCOC(=O)c1c(C)oc2ccc(NS(=O)(=O)c3ccccc3)cc12,-0.29,nt,22,i,8
O=C(CCC(=O)c1cccs1)OCC(=O)N1CCN(C(=O)c2ccco2)CC1,-0.46,20,46,i,-7
COC(=O)c1cn(CCOc2ccccc2)c2ccccc12,0.63,-79,-17,+,4
Cn1c(N)c(C(=O)COC(=O)CSc2cccc3cccc(Cl)c23)c(=O)n(C)c1=O,nt,-35,-55,i,-4
CNc1ccc(Br)cc(C(=O)/C=C/c2ccc(Cl)cc2Cl)c1=O,0.28,nt,17,i,99*
CC1CCN(C(=O)CCNC(=O)Cn2cnc3sc4c(c3c2=O)CCCC4)CC1,1.3,nt,-9,i,-11
CNCCOc1ccc(Cl)c(Cl)c1,nt,nt,-6,i,-1
Cc1ccc(C(=O)NCc2ccco2)cc1S(=O)(=O)N1CCCCC1,-0.1,-18,12,i,6
S=C(c1cn(CCOc2cccc3ccccc23)c2ccccc12)N1CCCC1,-2.1,-17,31,i,95*
COc1ccc(C(C#N)C2(C)OCCO2)cc1OC (centres undefined),-0.08,50,-3,i,-1
O=C1CCC2(CC1)NC(=O)N(c1ccccc1)N2,0.28,-60,3,i,10
SMILES,Ins promoter up,Insulin prom inh,WT yeast gro inh,Autophagy mod,Lmaj promast
N#Cc1nc(-c2cccc3ccccc23)oc1NCCN1CCCCC1,-0.83,-59,36,i,100*
CCc1ccc(-n2cc(-c3ccc(F)cc3)[n+]3c2SCCC3)cc1,?,nt,11,i,101*
COc1cccc(-c2nc(C(N)=O)c3[nH]c(=O)n(-c4cccc(Cl)c4)c3n2)c1OC,1,43,8,i,47
CC(=O)c1cccc(NC(=S)NC(=O)c2ccc(Br)cc2)c1,0,13,6,i,54*
N=c1c2c(n(Cc3cccc(Cl)c3)c3c1CCC3)CCCC2,?,-9,62*,i,100*
Cc1ccc(Sc2ccc(CO)cc2[N+](=O)[O-])cc1,-2,5,14,i,-3
Cc1ccc(-c2csc(C(C#N)=C3CCCC3)n2)cc1,1.2,75*,-7,i,0
CCOC(=O)c1cc(NC(=O)c2ccco2)ccc1N1CCOCC1,-0.36,nt,-8,i,0
Cc1ccc2[nH]c3c(c2c1)CCCC3=O,nt,26,4,i,-1
C=C(C)CNC(=S)NNC(=O)c1ccc(Br)cc1,-0.31,-3,-6,i,7
O=C(c1ccco1)N1CCN(CC(O)COc2ccc3oc4ccccc4c3c2)CC1 (centres undefined),-0.66,nt,30,i,85*
CCOCCCn1c(C)nc2c[n+](CC(=O)c3ccc4ccccc4c3)cc(Br)c21,-0.43,nt,nt,nt,nt
CC(C)CNC(=S)NC1CC2CCCC(C1)N2Cc1ccco1 (centres undefined),-0.5,nt,34,i,62*
COc1cc(C)ccc1OCCOCCOc1ccc(C)cc1[N+](=O)[O-],-0.37,48,-13,i,2
O=C(CCl)Nc1cccc(S(=O)(=O)NC2=NCCC2)c1,2.4,nt,nt,nt,nt
COc1ccccc1Nc1ncccc1C(=O)NCc1ccccc1,nt,-50,-2,i,-1
S=C(NCCc1ccccc1)Nc1ccc(Br)cn1,-0.43,41,4,i,6
Cc1ccc(NNC(=O)c2ccno2)c(C)c1,0.77,nt,nt,nt,nt
Cc1cc(Oc2ccccc2)nc(OCC#N)n1,1.9,-9,-4,i,-1
COc1cc(CNCCNCC(C)O)ccc1OCc1ccc(Cl)nc1 (centres undefined),0.16,nt,3,i,-6
CC(Nc1nc(N2CCNCC2)nc2ccccc12)c1ccccc1 (centres undefined),-1.4,27,23,+,100*
O=C(Cc1ccc(-n2c(=O)c3sccc3n(CC(=O)Nc3ccccc3F)c2=O)cc1)NCc1ccco1,nt,nt,-6,i,-4
O=C(c1ccc(NS(=O)(=O)c2ccccc2)cc1)N1CCN(Cc2ccc3c(c2)OCO3)CC1,0.38,27,11,i,19
NCCc1c(-c2ccccc2)n(-c2ccccc2)c2ccccc12,nt,nt,87*,i,101*
O=C(CN1CCCCC1)NCC1(c2ccccc2)CCCC1,0.4,nt,-5,i,0
CC(C)(C)C1CCc2c(C(=O)NNC(=O)/C=C/C(=O)O)csc2C1 (centres undefined),0.01,27,24,i,-6
Cc1ccccc1NC(=O)NCCc1nc2ccccc2[nH]1,-0.12,-21,-9,i,-3
O=C(NCCC1=CCCCC1)c1ccc(CN2CCOCC2)cc1,nt,0,-1,i,81*
Cc1cccc(OCCCCNCc2ccccc2)c1,nt,nt,32,i,89*
